JMJD2A Tudor – blocks the human JMJD2A Tudor domain. Potency, µM (top dose mostly 114 µM), without a hit: top-dose activity change, negative = inhibition, actives largely listed as inhibitors. hit rate 4.4% among 390,000. AlphaScreen JMJD2A-Tudor / H3K4me3 peptide binding. O75164; note: potency is the fitted concentration of half-maximal effect; % is set by controls: 0 for no effect and ±100 for the full control effect; nearly all actives have a fitted effect of over 50% in size
HP1b chromo inh – HP1-beta chromodomain-methylated histone interaction inhibition; AlphaScreen HP1-beta / biotin-H3K9me3 peptide binding; P83916; Potency, µM (series often up to 114 µM), without a hit: at the top dose activity change, negative = inhibition, most hits filed as inhibitors; hit rate 0.56% among 390,000; note: potency is the fitted concentration of half-maximal effect; nearly all actives have a fitted effect of over 70% in size
Target sequence (P83916 whole entry, looked up): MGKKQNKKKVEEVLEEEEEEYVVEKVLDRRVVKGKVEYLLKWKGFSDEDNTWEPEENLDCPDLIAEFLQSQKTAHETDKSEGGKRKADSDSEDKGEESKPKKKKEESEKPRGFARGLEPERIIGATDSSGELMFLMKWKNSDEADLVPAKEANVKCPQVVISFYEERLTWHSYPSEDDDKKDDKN
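Compound inhibition of the preformed complex between 50 nM HP1-beta and 50 nM biotinylated H3K9me3 peptide was read by AlphaScreen. Buffer was PBS pH 7.4 with 0.01% Tween-20. Incubations ran 30 min at room temperature, with 10 ug/mL donor/acceptor beads.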
G9a inh – inhibitors of human histone lysine methyltransferase G9a | Q96KQ7 | AID 504332 | G9a H3K9 monomethylation, AlphaScreen, 2 h | Potency, µM (series often up to 102 µM), for the others: top-dose activity, negative = inhibition, actives largely listed as inhibitors | hit rate 8.8% among 350,000; note: potency is the fitted concentration of half-maximal effect; % is set by controls: 0 for no effect and ±100 for the full control effect; nearly all actives have a fitted effect of over 75% in size
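Readings reflect AlphaScreen signal from monomethyl-H3K9 antibody detection. HMT at 20 nM; substrate b-H3K9 500 nM; cofactor SAM 20 uM; 2 h RT reaction; compounds tested as titrations in qHTS with 15 min preincubation.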
PI5P4K alpha inh – blocks human PI5P4K alpha kinase activity; P48426; PI5P4Kalpha enzyme, ADP-Glo luminescence, 60 min; active compounds read low; max response, %; hit rate 1.2% among 330,000; AID 652105; active = max response of -50% or lower; inconclusive = between -30% and -50%; inactive = -30% or higher; note: value at the top dose of about 77 µM; % is set by controls: 0 for no effect and ±100 for the full control effect
Target sequence (P48426 whole entry, looked up): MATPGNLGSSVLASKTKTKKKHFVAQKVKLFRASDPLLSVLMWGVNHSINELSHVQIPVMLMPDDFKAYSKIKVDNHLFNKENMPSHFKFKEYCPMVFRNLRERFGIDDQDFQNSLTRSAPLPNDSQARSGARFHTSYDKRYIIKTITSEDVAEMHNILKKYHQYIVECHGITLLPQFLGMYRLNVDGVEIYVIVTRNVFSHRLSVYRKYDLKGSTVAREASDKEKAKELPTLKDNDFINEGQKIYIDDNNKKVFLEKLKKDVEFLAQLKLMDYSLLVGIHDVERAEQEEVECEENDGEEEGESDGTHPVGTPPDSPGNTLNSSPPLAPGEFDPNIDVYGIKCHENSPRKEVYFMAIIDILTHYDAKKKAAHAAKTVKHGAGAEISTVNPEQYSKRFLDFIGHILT
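qHTS, 1536-well: enzyme/substrate mix, compound by pin tool, 5 microM ATP final; RT 60 min; ADP-Glo reagents 1 (45 min) then 2 (30 min); luminescence.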
L3MBTL1 block – inhibitors of human L3MBTL1 | AlphaScreen L3MBTL1–H3K9me1 peptide binding | Potency, µM (series often up to 57.1 µM), for the others: top-dose activity, negative = inhibition, most hits filed as inhibitors | hit rate 0.66% among 230,000 | AID 485360; note: potency is the fitted concentration of half-maximal effect; % is set by controls: 0 for no effect and ±100 for the full control effect; nearly all actives have a fitted effect of over 60% in size
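Read-out is AlphaScreen signal from streptavidin donor and nickel chelate acceptor beads (10 ug/mL final each) bridging L3MBTL1 (50 nM) and biotinylated K9-monomethylated H3(1-15) peptide (75 nM), after 30 min compound exposure at room temperature.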
BAZ2B inh – BAZ2B (human) inhibition; Q9UIF8; AlphaScreen BAZ2B-H3K14Ac peptide displacement; Potency, µM (series often up to 114 µM), for inactives: top-dose activity change, negative = inhibition, most hits filed as inhibitors; hit rate 4.4% among 360,000; note: potency is the fitted concentration of half-maximal effect; % is set by controls: 0 for no effect and ±100 for the full control effect; nearly all actives have a fitted effect of over 60% in size
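Protein-peptide AlphaScreen: BAZ2B 50 nM, b-H3K14Ac 50 nM, 1x PBS pH 7.4 + 0.01% Tween-20. Preincubation 30 min RT; cpd 30 min RT (top 110 uM); beads 20 min RT, light-protected.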
Active calls of the source: *; [ ] = dose if it differs, or a comment. Rows were chosen to be rich in hits. Some 11% of all compounds tested hit in one or more screens of this group. Unless noted, calls come from the whole dose curve; as a rule, active = well fitted inhibition curve with a large enough effect; inconclusive = small, poorly fitted or top-dose-only effect; inactive = no such curve, though single readings can be large or run the other way.

Results for CC(=O)Nc1ccc(OC(C)=O)cc1 ?
G9a inh: 2.2%[12.7 µM]

How did COc1ccc(CNC2CC(C)N(C)CC2C)cc1OC (stereo unspecified) do in these assays?
JMJD2A Tudor: -9.0%; HP1b chromo inh: 25.6%; G9a inh: -10.7%; PI5P4K alpha inh: -2.1; L3MBTL1 block: 10.3%; BAZ2B inh: 9.8%

Results for COc1ccccc1NC(C)C(=O)N/N=C/c1ccccc1OCc1cccc(Br)c1 (stereo unspecified) ?
JMJD2A Tudor: inconclusive; HP1b chromo inh: -6.2%; G9a inh: 50.1µM*; PI5P4K alpha inh: 0.2; L3MBTL1 block: -12.4%; BAZ2B inh: -37.5%

What do the screens show for `C[C@H]([C@@H](N)C(=O)N[C@@H](C(=O)O)[C@@H]1O[C@H](n2ccc(=O)[nH]c2=O)[C@@H](O)[C@H]1O)[C@@H](O)c1ccc(O)cn1`?
JMJD2A Tudor: -26.6%; HP1b chromo inh: 25.8%; G9a inh: 3.16µM*; PI5P4K alpha inh: -0.4; L3MBTL1 block: -0.1%; BAZ2B inh: inconclusive

What do the screens show for `Cc1cc(=O)c(C(=O)O)cn1Nc1ccc(Cl)cc1`?
JMJD2A Tudor: -27.0%; HP1b chromo inh: 39.7%; G9a inh: inconclusive; PI5P4K alpha inh: 0.6; BAZ2B inh: -9.9%

What do the screens show for `Cc1nn(-c2ccccc2)c(OC(=O)c2cccs2)c1S(=O)(=O)c1ccc([N+](=O)[O-])cc1`?
JMJD2A Tudor: inconclusive; HP1b chromo inh: 12.7%; G9a inh: inconclusive; BAZ2B inh: 79.4µM*

What do the screens show for `O=C(CSc1nc2scc(-c3ccccc3)c2c(=O)[nH]1)N1CCCCC1`?
JMJD2A Tudor: -9.2%; HP1b chromo inh: 14.4%; G9a inh: 50.1µM*; PI5P4K alpha inh: 3.1; L3MBTL1 block: -7.5%; BAZ2B inh: -26.8%

Results for CCCOc1ccc(/C=C2/C(=O)ON=C2C)cc1Cl ?
JMJD2A Tudor: 6.4%; HP1b chromo inh: 16.6%; G9a inh: 28.2µM*; PI5P4K alpha inh: -16.9; BAZ2B inh: -9.7%

Results for CC(=O)CCc1c(C)c2cccc(C)c2[nH]c1=O ?
JMJD2A Tudor: -19.8%; HP1b chromo inh: -11.9%; G9a inh: inconclusive; L3MBTL1 block: -0.3%; BAZ2B inh: inconclusive

How did C#CCOCCOCCOCCNc1nc(N2CCN(C(=O)[C@H]([C@@H](C)CC)n3cc([C@@H](N)Cc4ccc(O)cc4)nn3)CC2)nc(N2CCN(C(=O)[C@H](Cc3ccc(O)cc3)n3cc([C@@H](N)C(C)CC)nn3)CC2)n1 (stereo partly specified) do in these assays?
JMJD2A Tudor: 22.4µM*; HP1b chromo inh: 7.6%; G9a inh: inconclusive; PI5P4K alpha inh: -8.7; L3MBTL1 block: -13.6%; BAZ2B inh: 79.4µM*

How did CCCCn1c(=N)c(S(=O)(=O)c2ccc(C)cc2)cc2c(=O)n3cc(C)ccc3nc21 do in these assays?
JMJD2A Tudor: 0.9%; HP1b chromo inh: 11.8%; G9a inh: 4.6%[59 µM]; BAZ2B inh: 1.1%

What do the screens show for `CC(=O)Nc1cccc(NC(=O)CSc2nnc(Cc3cccn3C)n2-c2ccc(F)cc2)c1`?
JMJD2A Tudor: inconclusive; HP1b chromo inh: -13.9%; G9a inh: inconclusive; L3MBTL1 block: -7.1%; BAZ2B inh: inconclusive

What do the screens show for `COc1ccc(NC(=O)CCl)cn1`?
G9a inh: 28.2µM*; BAZ2B inh: 79.4µM*

What do the screens show for `COc1ccc(CN(Cc2ccccc2)C(=O)COC(C)=O)cc1COc1ccc(NC(C)=O)cc1`?
JMJD2A Tudor: -31.3%; HP1b chromo inh: 8.9%

What do the screens show for `O=S(=O)(c1ccc(OCc2nc3ccccc3s2)c(Cl)c1)N1CCOCC1`?
JMJD2A Tudor: 3.1%[11.4 µM]; HP1b chromo inh: 54.4%; G9a inh: 50.1µM*; PI5P4K alpha inh: 0.1; L3MBTL1 block: -7.2%; BAZ2B inh: 31.6%

Results for CCOC(=O)c1c(CC(C)C)csc1NC(=O)COC(=O)c1cnc(C)cn1 ?
PI5P4K alpha inh: -5.9

What do the screens show for `Cc1ccc(Cl)cc1OCC(=O)NCCOC(=O)Nc1sc(=S)n(C)c1C`?
JMJD2A Tudor: -11.4%; HP1b chromo inh: -30.2%; G9a inh: inconclusive; PI5P4K alpha inh: -6.0; L3MBTL1 block: -5.4%; BAZ2B inh: -12.1%

What do the screens show for `CCc1cccc(C)c1Nc1nn2c(=O)c3ccccc3nc2s1`?
JMJD2A Tudor: -20.3%; HP1b chromo inh: inconclusive; G9a inh: 7.08µM*; BAZ2B inh: 0.5%

What do the screens show for `COc1ccc(S(=O)(=O)N/N=C(/C)c2ccncc2)cc1`?
JMJD2A Tudor: -9.1%; HP1b chromo inh: 58.7%; G9a inh: 7.08µM*; PI5P4K alpha inh: 0.3; BAZ2B inh: 0.4%

How did CCc1cccc(NC(=O)Cn2c(=O)n(CC3CCC(C(=O)NCCc4ccccc4)CC3)c(=O)c3ccccc32)c1 (stereo unspecified) do in these assays?
JMJD2A Tudor: -11.6%; HP1b chromo inh: 30.2%; G9a inh: -23.0%[59 µM]; BAZ2B inh: -5.8%

What do the screens show for `CCc1nnc2c(N3CCN(c4cc(Cl)ccc4C)CC3)nc3ccccc3n12`?
JMJD2A Tudor: 1.7%; HP1b chromo inh: 23.9%; G9a inh: inconclusive; BAZ2B inh: inconclusive

What do the screens show for `Cc1ccc(C)c(CNC(=O)c2ccc3c(c2)nc2n3CCCCC2)c1`?
JMJD2A Tudor: -1.3%; HP1b chromo inh: 30.0%[57 µM]; G9a inh: -20.8%[59 µM]; BAZ2B inh: -3.4%

What do the screens show for `CC1CC1C(=O)OCC(=O)Nc1ccc(N=Nc2ccccc2)cc1` (stereo unspecified)?
JMJD2A Tudor: -27.6%; HP1b chromo inh: inconclusive; G9a inh: 35.5µM*; PI5P4K alpha inh: 25.6; L3MBTL1 block: -25.3%; BAZ2B inh: 28.2µM*

How did CCN(CC)c1ccc(CNc2ccc3c(c2)ncn3CC)cc1 do in these assays?
JMJD2A Tudor: 20µM*; HP1b chromo inh: 35.5µM*; G9a inh: 22.4µM*; PI5P4K alpha inh: 7.2; BAZ2B inh: 15.8µM*

How did O=S(=O)(NC(=S)c1ccccc1)c1ccc(F)cc1 do in these assays?
JMJD2A Tudor: -18.5%; HP1b chromo inh: -4.9%; G9a inh: 79.4µM*; PI5P4K alpha inh: -1.4; L3MBTL1 block: 2.5%; BAZ2B inh: -6.7%

Results for CCn1c(CNC(=O)COc2ccc(C(C)C)cc2)nnc1SCC(=O)Nc1cc(F)ccc1C ?
JMJD2A Tudor: 28.2µM*; HP1b chromo inh: 18.2%; G9a inh: inconclusive; L3MBTL1 block: 2.3%; BAZ2B inh: -32.9%

How did CN(Cc1ccco1)c1nc(-c2ccccc2C(F)(F)F)nc2ccccc12 do in these assays?
G9a inh: 1.4%[0.501 µM]

Results for COc1ccc(S(=O)(=O)N(CC(=O)NC2CCCC2)c2ccccc2OC)cc1 ?
JMJD2A Tudor: 3.5%; HP1b chromo inh: 26.8%; G9a inh: 13.6%; PI5P4K alpha inh: -1.6; BAZ2B inh: -3.3%

What do the screens show for `C=CCNc1nc(-c2ccc(O)c(C(N)=O)c2)cs1`?
JMJD2A Tudor: 14.1µM*; HP1b chromo inh: -14.3%; G9a inh: inconclusive; PI5P4K alpha inh: -57.8*; BAZ2B inh: inconclusive

How did C/C(=N\N1CCN(C2c3ccccc3-c3ccccc32)CC1)c1ccncc1 do in these assays?
JMJD2A Tudor: inconclusive; HP1b chromo inh: inconclusive; G9a inh: 24.2%[0.501 µM]; PI5P4K alpha inh: 4.2; L3MBTL1 block: -9.0%; BAZ2B inh: inconclusive

What do the screens show for `Nc1ccccc1C(=O)NCc1ccccc1`?
JMJD2A Tudor: 35.5µM*; HP1b chromo inh: -4.1%; G9a inh: -1.7%; PI5P4K alpha inh: -23.1; BAZ2B inh: 2.7%
